The whole screen tested about 330,000 compounds, of which about 100 (0.03%) were called active. A call without a number means that no potency is given here. Roughly 1% stayed inconclusive and do not appear here. Only a selection was taken, and actives are over-represented in it overall. Unmarked numbers belong to inactive results. The call rests on the fitted dose curve; in most records, active means well fitted inhibition curve with a large enough effect; inconclusive means small, poorly fitted or top-dose-only effect; inactive means flat fitted curve, though single readings scatter.
The compounds below were run on Chaperonin Mm-Cpn (Methanococcus maripaludis) (assay: Inhibitors of TCP-1 ring complex (TRiC) of Methanococcus maripaludis (MmCpn): qHTS). Conditions: purified Mm-Cpn ATPase, ADP Transcreener TR-FRET; series mostly up to 76.9 µM.
Excerpt: The eukaryotic chaperonin TRiC (for TCP-1 ring complex) is an essential and conserved chaperone required for the folding and activation of 10-15% of the proteins encoded by the human genome. […] The TRiC complex consist of two stacked 7-9 membered rings, each containing a central cavity. Substrates are folded within the cavity in an ATP-dependent manner. TRiC is a complex of eight different, essential proteins. As each of the genes encoding the eight subunits is essential for cell viability and no protocol has been developed to over-express this enzyme to high levels. That is why several groups studying the TRiC chaperonin have turned to the archaeal homolog of TRiC, Methanococcus maripaludis (Mm-CPN), and have used this enzyme as a model system for the study of the type II chaperonin family. Small molecule inhibitors of the Mm-CPN enzyme would be extremely useful to study the mechanism of chaperonin activity. Importantly, TRiC and Mm-CPN both require ATP hydrolysis for function. Furthermore, the ATP binding sites are highly conserved among these type II chaperonins. This provides us with an easy, well tested and straightforward assay to identify inhibitors of chaperonin activity. The Mm-CPN assay was developed in 1536-well plate format using the HTRF Transcreener ADP assay kit (Cisbio, Bedford, MA). This assay applied the time resolved fluorescence resonance energy transfer (TR-FRET) principle. ATP in the presence of Mm-CPN is converted to ADP + Pi. An antibody labeled with Eu3+-Cryptate specific and bound to ADP labeled with […] (d2) competes with the unlabeled ADP generated by Mm-CPN. The resulting TR-FRET signal is inversely proportional to the concentration of ADP in the sample. In this assay a reduction in TR-FRET signal is observed with ATP turnover. NIH Chemical Genomics Center [NCGC] NIH Molecular Libraries Probe Centers Network [MLPCN] MLPCN Grant: DA030554-01A1 Assay Submitter (PI): Judith Frydman, Stanford University
Purified Mm-CPN was supplied by the laboratory of Dr. Judith Frydman. Protein samples were stored at -80C as single use aliquots. Protein was thawed in ambient temperature water bath and placed on ice once thawed. Buffer was prepared fresh day of screen. The buffer composition below was used to prepare the working solution of the Mm-CPN protein and ATP substrate. The buffer is comprised of 30 mM TRIS pH 7.4, 100mM KCl, 5mM MgCl2, and 1mM DTT. A final concentration of 25nM Mm-CPN and 10uM ATP per well were used in the screen. Instructions according to the manufacturer were followed for the ADP Transcreener kit. Used 1536 well Greiner white, medium binding (MB), solid bottom plates. Plates were read on the PerkinElmer EnVision plate reader using Excitation = 320 nm and Emission = […], 665 nm. Protocol- 1.Dispense 1.5ul per well of working [Mm-CPN] = 50nM (or 75 ng / well) 2.Spin plate at 1000 rpm for 30 seconds 3.23nl of compound transferred per well 4.Incubate at 37degC for 10 minutes 5.Dispense 1.5ul per well of working [ATP] = 20uM 6.Incubate at 37degC for 30 minutes 7.Dispense 3ul per well of Anti-ADP Cryptate / ADP-d2 mix (prepared as instructed by Cisbio) 8.Incubate at ambient for 30 minutes 9.Read using EnVision
Further: nearly all actives have a fitted effect of over 80% in size.
Potency means the concentration at half of the fitted maximal effect.
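Wherever potency is given: enzyme at 25 nM with ATP substrate at 10 µM during the reaction.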

SMILES | Potency | activity, negative = inhibition
CC(C)(C)NC(=O)CN(C(=O)c1ccc(Cl)nc1)c1cccc2ccccc12 | inactive | 
COc1ccc2sc(-c3ccccc3OC)c(-c3ccc(OCCN4CCCC4)cc3)c2c1 | inactive | 
O=c1[nH]c(CSc2ccccc2)nc2c1oc1ccccc12 | inactive | 
C=C(C)c1cccc(C(C)(C)NC(=O)NC2CCCC2)c1 | inactive | 
N#Cc1ccc(-c2nc3cc(C#N)c(C#N)cc3nc2-c2ccccc2)cc1C#N | inactive | 
Cc1ccc(C)c(NC(=O)C(c2ccccc2)N2CCN(CC(=O)NC3CC3)CC2)c1 (centres undefined) | inactive | 
CC1(C)O[C@@H]2CC3C4C[C@H](F)C5=CC(=O)C=CC5(C)C4C(O)CC3(C)[C@]2(C(=O)CO)O1 (some centres undefined) | inactive | 
COC(=O)c1sc2[nH]c(=S)n(N)c(=O)c2c1C | inactive | 
CCOc1ccccc1NC(=S)NC(=O)CCc1ccccc1 | inactive | 
CCc1nn(CCCC(=O)Nc2ccc(C)cc2C)c(=O)c2cc3occc3n12 | inactive | 
COc1ccccc1-c1sc2ccccc2c1-c1ccc(C(C)=O)cc1 | 31.6 µM (active) | 
Cc1ccc(S(=O)(=O)N2CCCC2C(=O)OCc2nc3sc(C)c(C)c3c(=O)[nH]2)cc1 (centres undefined) | inactive | 
O=C(c1c(F)cccc1F)N1CCN(c2ncc(Br)cn2)CC1 | inactive | 
Cc1ccc(NC(=O)Cn2cccc2C2=NC(c3ccccc3)CO2)c(C)c1 (centres undefined) | inactive | 
CCOc1cc(/C=C(/C#N)c2ccc(Cl)cc2)cc(Cl)c1OCC(=O)O | inactive | 
CC(C)c1ccc(N2CCN(C(=O)c3ccccc3NC(=O)/C=C(\C(=O)O)c3ccccc3)CC2)cc1 | inactive | 
NC(=O)C1CCN(c2nc(-c3cccc(F)c3)cs2)CC1 | inactive | 
O=C(O)C1CCN(C(=O)c2cc(F)cc3c2OCOC3)CC1 | inactive | 
COc1cc(C(c2c(NC(=O)c3ccco3)sc(C)c2C)N2CCOCC2)cc(OC)c1OC (centres undefined) | inactive | 
COc1cc(Br)c(-c2sc(Nc3ccccc3)n[n+]2-c2ccccc2)cc1OC | inactive | 
CN(C)CCN=c1cc(-c2ccccc2)oc2ccc(Cl)cc12 | inactive | 
COc1ccc(F)cc1C(=O)COC(=O)c1n[nH]c(=O)c2ccccc12 | inactive | 
Cc1cc(S(=O)(=O)NCC(C)C)ccc1OCC(=O)NC1CC1 | inactive | 
C=CCC(NCCCO)c1cccc(OC)c1OC (centres undefined) | inactive | 
CC1(C)C/C(=C(/C#N)C(N)=O)CCO1 | inactive | 

SMILES | Potency | activity, negative = inhibition
COc1cc(C2C(C(=O)c3sc(C)nc3C)=C(O)C(=O)N2CCN(C)C)cc(OC)c1OC (centres undefined) | inactive | 
Cc1ccc(-n2nc3c(=O)n(C(C)C(=O)NCc4ccc5c(c4)OCO5)nc(C)c3c2C)cc1 (centres undefined) | inactive | 
CCN(CC)S(=O)(=O)c1ccc(CNC(=O)CN2C(=O)NC3(CCc4ccccc43)C2=O)cc1 (centres undefined) | inactive | 
Cc1ccc2[nH]c(=O)c(CN(C)S(=O)(=O)c3cccc4nonc34)cc2c1 | inactive | 
CCN(CC)CCN1C(=O)C(=O)/C(=C(/O)c2cnn(-c3ccccc3)c2C)C1c1cccs1 (centres undefined) | inactive | 
O.O.O.O=S(=O)([O-])OC[C@H]1O[C@@H](O[C@]2(COS(=O)(=O)[O-])O[C@H](OS(=O)(=O)[O-])[C@@H](OS(=O)(=O)[O-])[C@@H]2OS(=O)(=O)[O-])[C@H](OS(=O)(=O)[O-])[C@@H](OS(=O)(=O)[O-])[C@@H]1OS(=O)(=O)[O-].[Al] | inactive | 
Cc1ccc2nc(-c3ccccn3)cc(C(=O)Nc3ccc4c(c3)OCO4)c2c1 | inactive | 
Cc1cc2c(c(=O)n1Cc1ccccc1)C1O[C@](CCCCN3C(=O)c4ccccc4C3=O)(Cc3ccccc31)O2 |  | -15.5% [at 15.4 µM]
Cc1ccccc1N1CCN(CCCN2C(=O)C3CCCCN3C2=O)CC1 (centres undefined) | inactive | 
NC(=O)N1CCCC1C(=O)Nc1ccc(Cl)c(Cl)c1 (centres undefined) | inactive | 
CCn1c2ccccc2c2cc(NC(=O)Nc3ccc([N+](=O)[O-])cc3C)ccc21 | inactive | 
COc1ccc(OC)c(S(=O)(=O)N(C)CC(=O)N2CCN(c3ccccc3)CC2)c1 | inactive | 
COCCn1c(SCC(=O)N2CCCCCC2)nc2c(c1=O)SCC2 | inactive | 
O=S(=O)(c1cc(Cl)ccc1Cl)N1CCN(Cc2ccco2)CC1 | inactive | 
O=S(=O)(NC1CCN(S(=O)(=O)c2ccc3c(c2)OCCO3)CC1)c1c(F)cccc1F | inactive | 
Cc1cccc(N(C(=O)Cc2cccs2)C(C(=O)NC2CCCC2)c2ccsc2)c1 (centres undefined) | inactive | 
CN(C)c1ccc(N/C=C/C(=O)C(F)(F)F)cc1 | 25.1 µM (active) | 
Cc1ccc(NC2=C(Cl)C(=O)OC2OC(=O)c2ccccc2C)cc1 (centres undefined) | inactive | 
Cc1cccc(C)c1NC(=O)C(Cl)C(=O)c1ccccc1 (centres undefined) | inactive | 
CCOC(=O)C1=C(CC)OC(N)=C(C#N)C1c1ccc(F)cc1F (centres undefined) | inactive | 
COc1ccc(CNC(=O)CN2C(=O)NC3(CCCc4sccc43)C2=O)cc1 (centres undefined) | inactive | 
O=C(CCc1ccccc1)Nc1ccnn1C1CCN(Cc2ccc(OCCO)cc2)CC1 | inactive | 
CN(CC(=O)NCCc1ccc(F)cc1)CC(=O)Nc1ccc(F)c(F)c1F | inactive | 
Cc1ccc(CNC(=O)c2ccccc2CCc2ccccc2)cc1 | inactive | 
C=CS(=O)c1sc(Cl)c(N2CCOCC2)c1[N+](=O)[O-] (centres undefined) | inactive | 

SMILES | Potency | activity, negative = inhibition
CCOC(=O)Cc1csc(NC(=O)COc2ccc3c(C)cc(=O)oc3c2)n1 | 44.7 µM (active) | 
CCN1C(=S)N[C@@H](c2cccc(C(F)(F)F)c2)C(C(=O)OC)=C1C | inactive | 
COC(=O)c1ccc(/C=C/c2c(-c3ccc(OC)cc3)sc3ccccc23)cc1 | inactive | 
CC(=O)NC(NC(=S)Nc1c(C)n(C)n(-c2ccccc2)c1=O)C(Cl)(Cl)Cl (centres undefined) | inactive | 
Cn1c(=O)c([N+](=O)[O-])c(Oc2ccccc2)c2ccccc21 | inactive | 
CC(=O)Nc1cccc(C(=O)OCN2C(=O)c3ccccc3C2=O)c1 | inactive | 
O=C(CSc1ncnc2c1cnn2CCc1ccccc1)Nc1ccc(F)cc1 | inactive | 
CC(C#N)(NC(=O)CN1CCN(S(=O)(=O)c2cc(C(F)(F)F)ccc2Cl)CC1)C1CC1 (centres undefined) | inactive | 
Cn1c2ccc(F)cc2c2nnc(NN)nc21 | inactive | 
Cc1ccc(-n2nc(C)c(C(=O)O)c2-n2cccc2)cc1 | inactive | 
O=C(CCC(=O)c1ccccc1)NCc1cccc(C(F)(F)F)c1 | inactive | 
CC(C)(CNC(=O)Cc1ccc(Cl)cc1Cl)N1CCOCC1 | inactive | 
Cc1ccc(NC(=O)Nc2cccnc2)cc1 | inactive | 
CC(C)CNC(=O)/C=C/C(=O)O | inactive | 
Cc1ccc(C)c(CSc2nc(-c3ccco3)nc3c2c(=O)n(C)c(=O)n3C)c1 | inactive | 
Nc1ccn(C2CC(O)C(CO)O2)c(=O)n1 (centres undefined) | inactive | 
O=C(CCNS(=O)(=O)c1ccccc1)NCCCc1ccccc1 | inactive | 
CC(C)(C)c1cc2cccnc2n1Cc1cccc(F)c1 | inactive | 
CCOc1ccc(NC(=O)CCCCCN2C(=O)[C@@H]3Cc4ccccc4CN3C2=O)cc1 | inactive | 
CN(C)CCCNc1c2c(c(C#N)c3nc4ccccc4n13)CCC2 | inactive | 
CCOC(=O)c1c(N)c(C#N)nn1-c1ccccc1C(=O)OC | inactive | 
Nc1ccc(Nc2cc(O)c3ncccc3c2)cc1 | inactive | 
Cc1cccc(C(=O)Nc2ccc(Oc3cnccn3)cc2)c1 | inactive | 
COc1ccc([C@H]2CC(=O)C=C(/C=C/c3ccc(Cl)cc3)C2)cc1 | inactive | 
CC(C)N(C)C(=O)CCc1nnc(CCc2c[nH]c3ccccc23)o1 | inactive | 

SMILES | Potency | activity, negative = inhibition
CCOc1ccc(C(CCc2ccccc2)NC(=O)c2ccc(OC)c(OC)c2)cc1OCC (centres undefined) | inactive | 
Cc1ccc(C)c(N(CC(=O)NCc2ccco2)C(=O)CCC(=O)Nc2ccccn2)c1 | inactive | 
O=C1CC(=O)Nc2cc(S(=O)(=O)N3CCN(c4cccc(C(F)(F)F)c4)CC3)ccc2N1 | inactive | 
CC(C)c1nc2oc3c(N4CCN(C)CC4)ncnc3c2c2c1CCC2 | inactive | 
CCCN1Cc2cccc(C(=O)Nc3ccc(S(=O)(=O)N4CCCCCC4)cc3)c2C1=O | inactive | 
Nc1ccccc1C(=O)NC1CCCCNC1=O (centres undefined) | inactive | 
CCCNCc1cc(OCC)c(OCC(=O)Nc2ccccc2)cc1Br | inactive | 
COc1ccc(-c2[nH]ncc2CN(Cc2nccn2C)C(C)C)cc1F | inactive | 
CC(C)N(C(=O)Cn1cc(SCC(=O)N2CCCC2)c2ccccc21)C(C)C | inactive | 
O=C(CSc1nnc(-c2ccncc2)o1)Nc1cccc(Cl)c1 | inactive | 
CCOC(=O)C1=C(CSc2nnnn2C)N(C)C(=O)NC1c1ccccc1 (centres undefined) | inactive | 
NC(=O)c1cc(-c2cccnc2)nc2ccc(Br)cc12 | inactive | 
COc1cccc(N2CC(C(=O)NCc3n[nH]c(=O)c4ccccc34)CC2=O)c1 (centres undefined) | inactive | 
CCC1CCCCN1C(=O)CSc1nc(C)cc(C)n1 (centres undefined) | inactive | 
Cc1ccc(C(=O)OCC(=O)Nc2ccc(Cl)cn2)cc1S(=O)(=O)N1CCOCC1 | inactive | 
Cn1c(=O)c2c(n(Cc3ccccc3)c1=O)NC(=O)C2CC(=O)N1CCc2ccccc2C1 (centres undefined) | inactive | 
CCn1c(=O)c(=O)n(CC)c2cc(N3CCCCC3)c(NC(=O)c3ccc(Cl)cc3)cc21 | inactive | 
CCOc1ccc(NC(=O)COC(=O)C2CCC(=O)N2)c([N+](=O)[O-])c1 (centres undefined) | inactive | 
O=C(CN1CCN(C(=O)c2ccco2)CC1)Nc1ccc(Cl)c(C(F)(F)F)c1 | inactive | 
Cc1nc(-c2ccc(F)cc2)c(CC(=O)Nc2cccc(S(=O)(=O)N3CCOCC3)c2)s1 | inactive | 
CC(=O)NC(c1cccs1)c1cc(Br)c2cccnc2c1O (centres undefined) | inactive | 
CC1CCN(c2ccc(C(=O)NCc3ccc4c(c3)OCO4)cc2[N+](=O)[O-])CC1 | inactive | 
CCCOc1ccc(C(=O)C(CCC(CNCC)C(=O)c2ccc(OCCC)cc2)CNCC)cc1 (centres undefined) | inactive | 
Cc1ccc(S(=O)(=O)Nc2ccc3c(c2)C(=O)N([C@H](C)CO)C[C@@H](C)[C@@H](CN(C)C(=O)Nc2cccc4ccccc24)O3)cc1 | inactive | 

Reference: PubChem BioAssay AID504842 (National Center for Advancing Translational Sciences (NCATS), 2011)
